{
  "source": "PubChem BioAssay AID651939",
  "about": "(The Scripps Research Institute Molecular Screening Center, 2012)",
  "note": "This is one part of the list. Values without a mark were called inactive. Active and inactive are the calls of the source. Cut-off read from the data, not from the text of the source: active = IC50 below about 9 µM; inactive = the rest.",
  "data": [
    {"experiment": "binders of control antibody PG126, dose response, counter-screen for PG9 antibody binder project, biochemical, TR-FRET, distinct HIV envelope site (AID 651939)", "conditions": "TR-FRET binding to antibody PG126, counterscreen", "values": [
      {"smiles": "COC(=O)C1=C(C)N(Cc2ccccc2C(F)(F)F)C(=NCc2ccc(OC)cc2)NC1c1cccc(C(F)(F)F)c1", "note": "(configuration not stated)", "IC50": "> 67 µM"},
      {"smiles": "Cc1cccc(Nc2nc3c(S(=O)(=O)c4ccccc4)nnn3c3ccccc23)c1C", "IC50": "3.75 µM (active)"},
      {"smiles": "COc1ccc(-c2c(C)nn3c(N4CCC(C(=O)N5CCCCC5)CC4)cc(C)nc23)cc1OC", "IC50": "> 67 µM"},
      {"smiles": "O=C(Nc1nnc(-c2ccccc2F)s1)c1ccccc1F", "IC50": "17.9 µM"},
      {"smiles": "CC1(C)Cc2ccccc2-c2[nH]c(=S)[nH]c(=O)c21", "IC50": "66.1 µM"},
      {"smiles": "S=c1[nH]c2ccccc2c2ccccc12", "IC50": "60.4 µM"},
      {"smiles": "O=C(Oc1ccccc1)Oc1ccc2c(c1)oc(=O)c1ccccc12", "IC50": "4.13 µM (active)"}
    ]}
  ]
}
